# Coupling enz – counter-screen for Giardia aldolase inhibitors: coupling enzyme system | coupling enzyme system counterscreen, AmpLite Red fluorescence | activity change, negative = inhibition, % at 58.2 µM, hits read low | 0.67% of 290,000 active | AID 2472; in the data active means activity change below about -30%
#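 Counterscreen lacking aldolase: glyceraldehyde-3-phosphate coupling-enzyme reagent preincubated 10 min at RT with compound (at 57.5 uM final), then substrate/coupling system with AmpLite Red added; fluorescence read at 525/598 nm after 20 min RT.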
# USP1 inh – blocks the human USP1/UAF1 deubiquitinase complex | O94782 | 0.23% of 390,000 active | Potency, µM (top dose mostly 57.1 µM), for inactives: at the top dose activity change, negative = inhibition, hits mostly inhibitors | recombinant USP1/UAF1, Ub-Rhodamine cleavage fluorescence; further: potency means the concentration at half of the fitted maximal effect; nearly all actives have a fitted effect of over 60% in size
#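 1 nM enzyme complex + cpd, 15 min RT; start with Ub-Rho 150nM final; kinetic fluorescence ex 480/em 540, 6 reads q60 s. Buffer 50mM HEPES pH 7.8, 0.5mM EDTA, 0.1 mg/ml BSA, 1mM TCEP, 0.01% Tween-20.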
# Tau fluor counter – counter-screen for tau fibril formation inhibitors; tau K18 P301L Alexa594 fluorescence, heparin fibrillization; Potency, µM (doses to about 57.7 µM), without a hit: top-dose activity change, negative = decrease; 0.93% of 280,000 active; further: potency means the concentration at half of the fitted maximal effect; nearly all actives have a fitted effect of over 55% in size
#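 Human tau K18 P301L (15 uM unlabeled, 0.24 uM Alexa 594-labeled) in 100 mM sodium acetate pH 7 with 20 uM heparin, 6 hr at 37 C. ThT 30 uM added, 1 hr ambient; Alexa 594 FP and total fluorescence read at 555/632 nm.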
# Tau fibril ThT – inhibitors of human tau fibril formation, thioflavin T binding. Potency, µM (top dose mostly 57.4 µM), without a hit: at the highest dose activity, negative = inhibition, usual class: inhibitors. 2.1% of 270,000 active. recombinant tau K18 P301L (four-repeat tau fragment), heparin-induced fibrillization, ThT fluorescence; further: potency means the concentration at half of the fitted maximal effect; nearly all actives have a fitted effect of over 55% in size
# Target sequence (P10636 561-689 P618L limits assumed): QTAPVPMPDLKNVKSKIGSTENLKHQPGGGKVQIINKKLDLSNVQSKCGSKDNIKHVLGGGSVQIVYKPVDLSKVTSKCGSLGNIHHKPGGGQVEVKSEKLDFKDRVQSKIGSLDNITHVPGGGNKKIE
#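 Recombinant human tau K18 fragment […] carrying P301L, 15 uM unlabeled plus 0.24 uM Alexa 594-labeled, was fibrillized with 20 uM heparin in 100 mM sodium acetate pH 7 for 6 hr at 37 C; 30 uM ThT fluorescence read after 1 hr.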
# Tau fibril FP – inhibitors of human tau fibril formation | P10636 | K18 P301L tau heparin fibrillization, Alexa594 FP, 6 h | Potency, µM (highest dose often 57.7 µM), for the others: top-dose activity, negative = inhibition, actives largely listed as inhibitors | 0.39% of 280,000 active | AID 1468; further: potency means the concentration at half of the fitted maximal effect; nearly all actives have a fitted effect of over 55% in size
#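 Human K18 P301L fragment (15 uM unlabeled plus 0.24 uM Alexa 594-labeled) in 100 mM sodium acetate pH 7 with compound, aggregation induced by 20 uM heparin for 6 hr at 37 C. ThT (30 uM) added for 1 hr, then Alexa 594 FP read.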
# Active calls of the source: *; ? = inconclusive; / = not tested or not shown; [ ] = dose if it differs, or a comment. Compounds with a hit are over-represented: about 2.3% of the library has one in this group of screens. Unless noted, the call rests on the fitted dose curve; in most records, active means well fitted curve in the direction sought with a large enough effect; inconclusive means small, poorly fitted or top-dose-only effect, or another doubt; inactive means no such curve, though single readings can be large; an effect the other way counts as inactive or inconclusive. On the % scale 0 is the no-effect control and ±100 the full control effect.
SMILES,Coupling enz,USP1 inh,Tau fluor counter,Tau fibril ThT,Tau fibril FP
C/C(=N\OCc1nc2ccccc2c(=O)n1/N=C/c1cc([N+](=O)[O-])ccc1O)c1ccccc1,-2,-27%,14µM*[quencher],/,-5%
COc1ccc(CCN2C(=O)N(c3ccc(C)cc3)C(=O)C2CC(=O)Nc2ccc(OC)cc2)cc1 (stereo not drawn),/,-20%,?,4%,-5%
COCC(=O)Nc1nnc(SCC(=O)N2C(C)CCCC2C)s1 (stereo not drawn),-1,2%,/,/,/
CC(=O)Nc1ccc(NC(=O)CSc2ncc(C(=O)Nc3ccc(F)cc3)c(=O)n2C)cc1,/,-10%,/,/,/
COc1cc(Br)cc(/C=N/NC(=O)Cc2ccccc2)c1O,/,-16%,/,/,/
Cc1cccc(Cn2c(C)c(CNC3CCCCC3)c(C(=O)O)c2C)c1,/,-6%,-4%,-3%,1%
CC(C)c1ccc(NS(=O)(=O)c2ccc3nc(-c4ccccc4)[nH]c3c2)cc1,/,-6%,?,?,10µM*
Nc1c(C(=O)Nc2ccc(S(=O)(=O)N3CCCC3)cc2)sc2nc3ccc(OC(F)(F)F)cc3cc12,3,?,-25%,5.6µM*,13%
O=C1c2ccc3c4c(ccc(c24)C(=O)N1NC(=O)C(F)(F)F)CC3,5,?,-8%,-20%,12%
CCOc1ccc2c(c1)C(C)=CC(C)(C)N2C(=O)Nc1ccccc1,-27,-26%,?,28µM*,?
CC1CCc2onc(C(=O)Nc3ccc(Cl)cc3)c2C1 (stereo not drawn),/,1%,5%,-1%,?
Cc1ccc(S(=O)(=O)N2CCN(C(=O)/C=C/c3ccccc3)CC2)cc1C,/,-17%,/,/,/
O=C(O)CC/C(=N\Nc1ccc(S(=O)(=O)N2CCCC2)cc1[N+](=O)[O-])c1cccs1,8,-8%,-17%,32µM*,8%
CCOc1ccc(C2C(C#N)=C(C)NC3=C2C(=O)c2ccccc23)cc1 (stereo not drawn),-8,?,20µM*[quencher],?,?
CCCC(=O)NC(NC(=S)Nc1ccc(N=Nc2ccccc2)cc1)C(Cl)(Cl)Cl (stereo not drawn),-1,-18%,?,14µM*,?
CSc1ncc(CN2CCc3c([nH]c4ccccc34)C2c2cccc(O)c2)cn1 (stereo not drawn),-6,-12%,16µM*[quencher],-18%,2%
COc1cc(/C=N/Nc2nnc3c(n2)[nH]c2ccccc23)ccc1O,0,-14%,-24%,0.71µM*,6%
O=C1Nc2ccccc2/C1=C\C(=O)c1ccccc1,1,-14%,/,/,/
COc1ccc(/C=N/Nc2nc(-c3cccc(S(=O)(=O)N4CCCC4)c3)cs2)cc1OC,0,-6%,?,?,10%
Cc1ccccc1CSc1cn(CC(=O)N2CCCCC2)c2ccccc12,/,?,-26%,?,-5%
Cc1cccc2c1N(Cc1ccccc1OCCC(C)C)C(=O)C2=O,/,?,-27%,25µM*,-8%
COc1ccc(S(=O)(=O)N2CCCCCC2)cc1C(=O)N(CC(C)C)C1CCS(=O)(=O)C1 (stereo not drawn),/,-14%,/,/,/
CCOc1ccc(NC(=O)CC2Nc3cccc4cccc(c34)NC2=O)cc1 (stereo not drawn),/,?,16µM*[quencher],14µM*,4%
O=S(=O)(Nc1cc(Sc2cccc3cccnc23)c(O)c2ccccc12)c1ccccc1,-55*,/,16µM*[quencher],16µM*,?
N#C/C(=C\c1coc2ccc(O)cc2c1=O)C(=O)Nc1nc2ccccc2s1,5,25µM*,28µM*[quencher],18µM*,?
SMILES,Coupling enz,USP1 inh,Tau fluor counter,Tau fibril ThT,Tau fibril FP
Cc1cccc(N=Nc2c(N)n[nH]c2-c2ccc(Cl)cc2)c1,1,-6%,8.9µM*[quencher],?,?
O=c1[nH]cncc1OCc1ccccc1,/,-12%,/,/,/
Cc1[nH]n(C(N)=S)c(=O)c1N=Nc1ccccc1C(F)(F)F,1,-16%,/,/,/
Cn1c(=O)c2c(nc(NN=C3CCCC3)n2C)n(C)c1=O,-5,-11%,22µM*[quencher],22µM*,?
N#CC1=C(S)N(c2ccccc2)C(c2ccc(-c3cccc(Cl)c3)o2)NC1=O (stereo not drawn),5,-14%,-28%,22µM*,?
Cc1ccc(/C=c2\sc3nc(-c4ccccc4Br)nn3c2=O)o1,0,-23%,-28%,28µM*,?

# Screens as filed in PubChem BioAssay.
